Source: PubChem BioAssay
HPGD inh: inhibitors of human 15-hydroxyprostaglandin dehydrogenase (HPGD) | purified HPGD, NADH fluorescence kinetic, PGE2 substrate | 150,000 compounds, 4.3% hits | Potency, µM, actives largely listed as inhibitors | AID 894 | P15428
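20 nM HPGD preincubated 15 min at room temperature with compound in 50 mM Tris-HCl pH 8, 0.01% Tween 20. Started with 1 mM NAD+ and 30 uM prostaglandin E2; NADH fluorescence (360/450 nm) read 5 times over 30-s intervals, last minus first.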
PNC inhibitor: inhibitors of perinucleolar compartment assembly. activity change (PNC), negative = inhibition, % at 10 µM. PC3M PTB-GFP, PNC prevalence imaging, 16 h; hits give low values. AID 2417. 140,000 compounds, 3.1% hits;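 active = readout at or below -70, meaning at least 70% loss of cells showing the perinucleolar compartment, a nuclear body marking cancer cells; inconclusive = readout between -30 and a set limit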
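PC3M cells stably expressing PTB-GFP, 750–1000 cells/well, treated 16 h at 37 °C with compound (23 nl of library stock), in duplicate. After paraformaldehyde fixation and Hoechst stain, imaged at 20x; PNC prevalence scored by image analysis.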
ALDH1A1 inh: inhibitors of human aldehyde dehydrogenase 1A1 | P00352 | Purified ALDH1A1, NADH fluorescence, propionaldehyde substrate | Potency, µM (series often up to 75.3 µM), usual class: inhibitors | 220,000 compounds, 7.3% hits
Target sequence (P00352 whole entry, looked up): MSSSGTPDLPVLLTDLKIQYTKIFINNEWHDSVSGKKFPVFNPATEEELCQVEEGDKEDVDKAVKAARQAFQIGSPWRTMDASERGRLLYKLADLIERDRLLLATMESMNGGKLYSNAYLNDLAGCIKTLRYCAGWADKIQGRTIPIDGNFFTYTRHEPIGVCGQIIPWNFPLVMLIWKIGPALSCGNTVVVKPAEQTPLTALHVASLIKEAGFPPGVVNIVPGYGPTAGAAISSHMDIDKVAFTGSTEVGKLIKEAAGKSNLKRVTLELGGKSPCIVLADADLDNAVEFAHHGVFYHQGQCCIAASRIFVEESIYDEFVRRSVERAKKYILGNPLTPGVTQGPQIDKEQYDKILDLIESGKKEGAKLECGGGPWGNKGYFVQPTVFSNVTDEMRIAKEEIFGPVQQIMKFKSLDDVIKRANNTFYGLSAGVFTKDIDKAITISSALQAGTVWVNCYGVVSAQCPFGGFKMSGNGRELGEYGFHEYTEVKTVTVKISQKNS
Hits are given with their value; 0 = inactive; ? = inconclusive; - = no result given; ! = a repeat was not active; [ ] = another dose, or the depositor's remark. Most compounds without a hit are left out; they make up all but 11% or so of the library. Unless noted, calls follow the shape of the dose curve; as a rule, active = well fitted inhibition curve with a large enough effect (not every such curve was filed as active); inconclusive = small, poorly fitted or top-dose-only effect, or another doubt; inactive = no such curve, though single readings can be large or run the other way.

SMILES	HPGD inh	PNC inhibitor	ALDH1A1 inh
Nc1nc2c3ccccc3nc(C3CC3)n2n1	0	0	0
COc1ccc(O[C@H]2C=C[C@@H](c3ccccc3)O[C@H]2COC(=O)CC/C(C)=N/O[C@@H]2O[C@H](COC(C)=O)[C@H](OC(C)=O)[C@H](OC(C)=O)[C@H]2OC(C)=O)cc1	-	-	0[13.5 µM]
Cc1c(Cl)c(C(=O)NC2C3CC4CC(C3)CC2C4)nn1C (stereo unspecified)	20µM	?	?
NNC(=O)CN1CCCc2ccccc21	-	-	6.3µM
C#CC(=O)N(c1ccc(OC)c(OC)c1)C(C(=O)NC1CCCC1)c1cccs1 (stereo unspecified)	0	?	0
Cc1ccc(C)c(Cn2c(O)c(N=NC(=S)Nc3ccccc3F)c3ccccc32)c1	-	-	13µM
COc1ccccc1S(=O)(=O)CC(O)COc1ccc(F)cc1Cl (stereo unspecified)	-	-	0
N#C/C(=C\c1cc(Cl)cc(Cl)c1)c1cccnc1	-	-	0
COC(=O)c1sccc1NC(=O)CSCC(=O)O	-	-	0
CSC1=N/C(=C\c2ccccc2F)C(=O)S1	-	0	0
Cc1ccc(/C=C(\NC(=O)c2ccccc2)C(=O)NCCc2ccccn2)o1	0	0	22µM
Nc1c(-c2ccccc2)cnn1-c1ccc(C(=O)O)cc1	0	0	0
O=C(OCC(=O)c1c[nH]c2ccccc12)c1cc(Br)ccc1O	-	-	0
CCOc1cc(S(=O)(=O)NCc2ccccn2)c(C)cc1C	0	?	0
CCOC(=O)Cn1c(N2CCCCCC2)nc2c1c(=O)[nH]c(=O)n2C	0	0	?
CCn1c(SCC(=O)N=Nc2c(O)[nH]c3ccccc23)nnc1-c1ccc(C(C)(C)C)cc1	0	?	0
Cc1cccc(OCC(=O)O/N=C(\N)Cc2ccc(Cl)cc2)c1	0	0	0
COc1ccc(C(=O)/C=C/c2ccccc2)c(O)c1	-	-	0
CC(=O)C1=C(O)C(=O)N(Cc2cccnc2)C1c1ccccc1Cl (stereo unspecified)	0	0	?
CC(=O)c1cccc(NC(=O)/C(=C\c2cccnc2)NC(=O)c2ccco2)c1	-	-	0
Cc1c(NC(=S)Nc2cccc(Cl)c2)c(=O)n(-c2ccccc2)n1C	-	-	0
COc1ccc(CCNC(=O)C2CCC(CNc3c(N4CCCC4)c(=O)c3=O)CC2)cc1OC (stereo unspecified)	0	0	0
O=C1CC(Sc2nnnn2-c2ccccc2)C(=O)N1c1cccc(Cl)c1 (stereo unspecified)	32µM	0	0.79µM
CC(C)(C)c1csc(N/N=C/c2cccnc2)n1	-	-	25µM
CCOC(=O)c1ccc(NC(=O)c2nccnc2C(=O)O)cc1	0	0	0
SMILES	HPGD inh	PNC inhibitor	ALDH1A1 inh
CCN(Cc1cc(Cl)cc(C)c1O)Cc1c(O)ccc2ccccc12	0	-	0[13.5 µM]
Cc1cc(C)nc(NS(=O)(=O)c2ccc(NS(=O)(=O)c3ccccc3)cc2)n1	0	0	0
C=CCN(C(=O)CSc1nc2[nH]ncc2c(=O)n1-c1ccccc1OC)c1ccccc1	0	?	13µM
COc1cccc(OC)c1C(=O)NC(=S)Nc1ccc2c(c1)OCCO2	-	-	0
Cc1cc(C)c2cc(CN(CCO)C(c3nnnn3Cc3ccc(F)cc3)C(C)C)c(=O)[nH]c2c1 (stereo unspecified)	0	0	13µM
O=C(O[C@@H]1Cc2c(O)cc(O)cc2OC1c1ccc(O)c(O)c1)c1cc(O)c(O)c(O)c1 (stereo partly specified)	0	-	0
COC(=O)c1c(NC(=O)COC(=O)c2ccc(Cl)cc2[N+](=O)[O-])sc2c1CCCCC2	0	?	0
COc1ccccc1N1CCN(C[C@@H](C(=O)NC(C)(C)C)c2ccccc2)CC1	0	-	25µM
CN1CCN(C(=O)c2ccc3c(=O)n(Cc4ccco4)c(=S)[nH]c3c2)CC1	0	0	?
CCOC(=O)c1c(NC(=S)Nc2ccc(OC)cc2)sc2c1CCC2	0	0	?
COCc1cc(C)nc2sc(C(=O)N3CCCC3)c(N)c12	2.51µM	-116.6	?
O=S(=O)(c1cccc2nsnc12)N1CCN(c2ccccc2F)CC1	-	-	22µM
Cc1cc(C)c(C#N)c(SCc2c(F)cccc2[N+](=O)[O-])n1	0	?	?
Fc1ccccc1COc1ccc2ccccc2c1CNc1nn[nH]n1	-	-	0
CC1CN=C(N(C(=O)Nc2ccccc2)C(C)C)S1 (stereo unspecified)	0	0	0
C=CCSc1nnc(NC(=O)CSc2nc3ccccc3o2)s1	0	0	0
O=C(NCCCCc1ccccc1)C12CN(Cc3ccccc3)CC1C(c1cccc([N+](=O)[O-])c1)=NO2 (stereo unspecified)	0	0	?
CCn1c(SCC(=O)Nc2ncc(C(F)(F)F)cc2Cl)nnc1-c1cccc(C)c1	0	?	0
CC1(C)Cc2nc(N)c(C(=O)NCCO)cc2CO1	?	0	?
CCCC(=O)OCC(=O)Nc1ccc2[nH]c(=O)[nH]c2c1	-	-	0
O=C(CCNc1cc(Cl)cc(Cl)c1)c1cccs1	0	0	1.6µM
O=C(CSc1nnc(Cc2ccccc2)n1Cc1ccco1)NC1CCCC1	0	0	22µM
CCOc1ccc(NC(=O)COC(=O)CCCc2c[nH]c3ccccc23)cc1	0	0	15.8µM
COCCN(C(=O)CCc1nnc(CCc2c[nH]c3ccccc23)o1)C(C)C	-	-	0
COc1cc(/C=N/n2c(-c3cc(C)[nH]n3)n[nH]c2=S)cc(OC)c1OC	-	-	0
SMILES	HPGD inh	PNC inhibitor	ALDH1A1 inh
CCCCCCC(=O)Cc1cc(OC)c(OC)cc1/C=C(/C(C)=O)C(=O)OC	-	-	0[13.5 µM]
Cc1cc2ncn(CC3CC3(Cl)Cl)c2cc1C (stereo unspecified)	-	-	0
COc1ccc(CNC(=O)c2ccc(NS(=O)(=O)c3c(C)noc3C)cc2)cc1	0	?	0
CCC1C/C(=C\c2cccnc2)C(=O)/C(=C/c2cccnc2)C1 (stereo unspecified)	0	-125	?
COCc1cc(C)nc2sc(C(=O)OC)c(N)c12	0	0	0
CC(C)c1ccc(CNc2c([N+](=O)[O-])c(=O)oc3ccccc23)cc1	-	-	0
COc1cccc(CNC(=O)CCC2CCCN(C(=O)c3csc(C(C)C)n3)C2)c1 (stereo unspecified)	-	-	0
O=C(CN1C(=O)c2cccc3cccc(c23)C1=O)N1CCN(c2ccccn2)CC1	0	-104	0
COc1ccc(CNC(=O)C2CCCN(S(=O)(=O)c3c(C)n[nH]c3C)C2)cc1 (stereo unspecified)	0	?	0
CC1CCN(Cc2csc(N)n2)CC1	0	?	0
O=C(Oc1ccc(C(=S)N2CCOCC2)cc1)c1ccc(Br)cc1	0	0	0
Cc1cc(C(=O)CSc2nnc(-c3ccco3)o2)c(C)n1-c1ccc2c(c1)OCCO2	0	0	0
COCCSc1nc2c(c(=O)[nH]c(=O)n2C)n1CCC(C)C	0	0	?
CCCCCCCCCCCC1=C(O)C(=O)C=C(O)C1=O	14µM!	-	24µM
CCOc1cccc(C(=O)NC(=S)Nc2ccc(N3CCCC3)cc2)c1	0	?	7.1µM
O=c1[nH]c2cc3c(cc2cc1CN(CCc1ccccc1)Cc1nnnn1CC1CCCO1)OCO3 (stereo unspecified)	0	0	?
CCN(CC)CCNC(=O)c1c(O)c2cc(OC)c(OC)cc2[nH]c1=O	0	-119	?
Cc1ccc(C(=O)CSc2nccn2-c2ccccc2)cc1	0	0	?
Cc1ccc(-n2c(Cc3ccccc3)n[nH]c2=S)cc1	?	0	0
